In the antibiotic and cytotoxicity screens of Wong et al. (2023):
In all, about 39,000 compounds went through this assay and about 3,300 (8.5%) were called active. Many of the other results were omitted from the sample, so actives are more common in it than they were.

system: HepG2; test: cytotoxicity call (relative viability < 0.9); conditions: 10 µM

SMILES | cytotoxicity call
O=C(C[C@@H]1CC[C@H]2[C@@H](COC[C@@H](O)CN2C(=O)Nc2ccc(Cl)c(Cl)c2)O1)NCc1ccc(Cl)c(Cl)c1 | active
C=CCN1C(=O)[C@@]2(O[C@@H](CCO)[C@H]([Si](C)(C)c3ccc(OC)cc3)[C@H]2C)c2cc(N(C=O)c3ccccc3)ccc21 | active
C[C@H](CO)N1C[C@H](C)[C@@H](CN(C)C(=O)Nc2cccc3ccccc23)Oc2c(NC(=O)CCCCCC(=O)Nc3ccccc3N)cccc2C1=O | inactive
Cc1cc(C(=O)Nc2cccc3c2O[C@H](CN(C)Cc2ccncc2)[C@@H](C)CN([C@H](C)CO)C3=O)n(C)n1 | inactive
C[C@@H]1CN([C@@H](C)CO)C(=O)c2c(c3ccccc3n2C)-c2ccccc2CO[C@@H]1CN(C)C(=O)NC1CCCCC1 | inactive
C[C@H](CO)N1C[C@H](C)[C@H](CN(C)S(=O)(=O)c2ccccc2)Oc2ccc(NC(=O)c3ccncc3)cc2CC1=O | inactive
Cc1ccc(S(=O)(=O)Nc2ccc3c(c2)C(=O)N([C@@H](C)CO)C[C@@H](C)[C@H](CN(C)C(=O)C2CCCCC2)OCCCC[C@@H](C)O3)cc1 | inactive
C[C@H](CO)N1C[C@H](C)[C@H](CN(C)Cc2ccc(C(F)(F)F)cc2)Oc2ccc(NC(=O)CCC(F)(F)F)cc2CC1=O | inactive
CCc1ccc(Nc2c3c(nc4ccccc24)CCCC3)cc1 | active
C[C@@H]1CN([C@@H](C)CO)C(=O)Cc2cc(NC(=O)Nc3cccc4ccccc34)ccc2O[C@H]1CN(C)Cc1ccc(-c2ccccc2)cc1 | inactive
CC(C)(C)S(=O)N1Cc2cc(C(=O)N[C@@H]3CCN(Cc4ccccc4)C3)nc(-c3cccc(-c4cccc(F)c4)c3)c2[C@@H]1CCO (stereo partly drawn) | inactive
Cc1cn2c3c(=O)n(C)c(=O)n(C)c3nc2n1CCN1CCOCC1 | inactive
COCCN1C(=O)C2=C(C1=O)[C@H]1N(C)c3ccccc3[C@@]13C[C@@H](CO)N(C(C)=O)C3=N2 | inactive
NC1CCN(C(=O)NC2CCCCC2)CC1 | inactive
C[C@@H]1CN([C@H](C)CO)C(=O)c2cc(NC(=O)Nc3ccc4c(c3)OCO4)ccc2O[C@@H]1CN(C)Cc1ccc(Oc2ccccc2)cc1 | active
C[C@H]1CN([C@@H](C)CO)C(=O)Cc2cc(NC(=O)C3CCCCC3)ccc2O[C@H]1CN(C)C(=O)Nc1cccc2ccccc12 | inactive
C[C@@H]1CCCCO[C@H](CN(C)S(=O)(=O)c2ccccc2)[C@@H](C)CN([C@@H](C)CO)C(=O)c2cc(NC(=O)Nc3ccc4c(c3)OCO4)ccc2O1 | inactive
C[C@H](CO)N1C[C@H](C)[C@@H](CN(C)Cc2ccc(C(F)(F)F)cc2)Oc2c(NC(=O)Nc3ccc(C(F)(F)F)cc3)cccc2C1=O | inactive
CC(C)NC(=O)N(C)C[C@@H]1Oc2ccc(NC(=O)CCC(F)(F)F)cc2CC(=O)N([C@@H](C)CO)C[C@H]1C | inactive
COc1ccc2c3c(n(c2c1)C)[C@@H](CO)N(C[C@]13CN(Cc2ccncc2)C1)C(=O)CN1CCOCC1 | inactive
O=C(O[C@@H]1O[C@@H]2COC(=O)c3cc(O)c(O)c(O)c3-c3c(cc(O)c(O)c3O)C(=O)O[C@H]2[C@H](OC(=O)c2cc(O)c(O)c(O)c2)[C@H]1OC(=O)c1cc(O)c(O)c(O)c1)c1cc(O)c(O)c(O)c1 | active

SMILES | cytotoxicity call
C[C@H](CO)N1C[C@H](C)[C@@H](CN(C)C(=O)Nc2cccc3ccccc23)Oc2ccc(NS(=O)(=O)c3cccs3)cc2CC1=O | inactive
C[C@H]1CN([C@@H](C)CO)C(=O)Cc2cc(NC(=O)C3CC3)ccc2O[C@H]1CN(C)C(=O)Nc1ccccc1 | inactive
C[C@@H]1CN([C@H](C)CO)C(=O)Cc2cc(NC(=O)CCCCCC(=O)Nc3ccccc3N)ccc2O[C@H]1CN(C)Cc1ccccc1 | inactive
NC(=O)[C@@H]1[C@H]2C(=O)O[C@H](c3ccccc3)[C@H](c3ccccc3)N2[C@H](c2ccc(OCCO)cc2)[C@@]12C(=O)Nc1ccc(C#CC3=CCCCC3)cc12 | inactive
C[C@@H]1CN([C@H](C)CO)C(=O)CCCn2cc(nn2)CO[C@@H]1CN(C)C(=O)Nc1ccccc1C(F)(F)F | active
CO[C@@H]1CN(C)C(=O)c2ccc(NC(=O)Nc3ccccc3F)cc2OC[C@@H](C)N(Cc2ccccc2F)C[C@H]1C | inactive
O=C(NCCCN1CCOCC1)[C@H]1[C@@H]2C=C[C@@]3(CN(Cc4cccs4)C(=O)[C@@H]13)O2 | inactive
COc1ccc(CN(C)C[C@@H]2OCCCC[C@H](C)Oc3ccc(NS(=O)(=O)c4ccc(Cl)cc4)cc3C(=O)N([C@@H](C)CO)C[C@H]2C)cc1 | active
O=C(CCCCCCC(=O)N/N=C/c1cccc(B(O)O)c1)NO | inactive
C[C@H](CO)N1C[C@H](C)[C@@H](CN(C)C(=O)c2cccc(F)c2)Oc2cc(C#CC3CC3)ccc2S1(=O)=O | inactive
CO[C@H](CN(C)S(=O)(=O)c1ccc(F)cc1)[C@@H](C)CN([C@H](C)CO)S(=O)(=O)c1cccc(Cl)c1 | inactive
CN1CCN(C2=Nc3ccccc3Oc3ccc(Cl)cc32)CC1.O=C(O)CCC(=O)O | inactive
Cc1noc(C)c1NC(=O)Nc1ccc2c(c1)C(=O)N([C@H](C)CO)C[C@H](C)[C@H](CN(C)Cc1ccc(C(=O)O)cc1)OCCCC[C@@H](C)O2 | inactive
C=CCNS(=O)(=O)c1cccc2nonc12 | inactive
Cc1cc(=O)[nH][nH]1 | inactive
C[C@@H]1CN([C@@H](C)CO)C(=O)c2cc(NC(=O)Nc3ccccc3)ccc2O[C@H]1CN(C)Cc1ccc(-c2ccccc2)cc1 | active
C#CC1(O)CCC2C3CCC4=C(CCC(=O)C4)C3CCC21C (stereo not drawn) | inactive
COc1ccc(CNC(=O)C[C@H]2C[C@@H]3c4cc(NS(=O)(=O)c5ccc(F)cc5)ccc4O[C@@H]3[C@@H](CO)O2)cc1 | inactive
CC(C)NCC(O)c1ccc2ccccc2c1.Cl (stereo not drawn) | inactive
C[C@@H]1CCCCO[C@@H](CN(C)S(=O)(=O)c2ccc(Cl)cc2)[C@@H](C)CN([C@@H](C)CO)C(=O)c2cc(NC(=O)Nc3ccccc3)ccc2O1 | inactive
CC(=O)OC1(C(C)=O)CCC2C3CC(C)C4=CC(=O)CCC4(C)C3CCC21C (stereo not drawn) | inactive

SMILES | cytotoxicity call
CC(C)NC(=O)N(C)C[C@@H]1OCCCC[C@@H](C)Oc2ccc(NC(=O)Nc3ccccc3)cc2C(=O)N([C@H](C)CO)C[C@@H]1C | inactive
C[C@@H]1CN([C@H](C)CO)C(=O)c2cccc(NC(=O)Nc3ccc4c(c3)OCO4)c2O[C@H]1CN(C)S(C)(=O)=O | inactive
C[C@@H]1CN([C@@H](C)CO)C(=O)c2cc(NC(=O)Nc3ccc(C(F)(F)F)cc3)ccc2O[C@@H](C)CCCCO[C@H]1CN(C)S(=O)(=O)c1cn(C)cn1 | inactive
CCCNC(=O)N1C[C@]2(CN(C2)S(=O)(=O)c2ccc(cc2)OC)c2c(n(c3cc(ccc23)OC)C)[C@@H]1CO | inactive
O=C(O)CCn1ccnc1 | inactive
C[C@H](CO)N1C[C@H](C)[C@H](CN(C)S(=O)(=O)c2ccc(F)cc2)Oc2ncc(C#Cc3cccc(F)c3)cc2C1=O | active
C[C@@H]1CCCCO[C@H](CN(C)Cc2ccc(C(F)(F)F)cc2)[C@H](C)CN([C@H](C)CO)C(=O)c2cc(NC(=O)c3ccncc3)ccc2O1 | inactive
C[C@@H](N)c1cnn(-c2ccccc2F)c1 | inactive
Nc1ccc(-c2ccco2)cc1 | inactive
COc1ccc(CN(C)C[C@@H]2OCCCC[C@@H](C)Oc3ccc(NS(=O)(=O)c4ccc(OC)cc4)cc3C(=O)N([C@@H](C)CO)C[C@H]2C)cc1 | inactive
C[C@H](CO)N1C[C@H](C)[C@H](CN(C)C(=O)Nc2cccc3ccccc23)Oc2ncc(-c3cccc(F)c3)cc2C1=O | inactive
C[C@H](CO)N1C[C@H](C)[C@@H](CN(C)Cc2ccc(C(=O)Nc3ccccc3N)cc2)Oc2c(NS(C)(=O)=O)cccc2C1=O | inactive
C[C@@H]1CCCCO[C@H](CN(C)S(=O)(=O)c2ccccc2)[C@@H](C)CN([C@@H](C)CO)C(=O)c2cc(NC(=O)Nc3cccc4ccccc34)ccc2O1 | inactive
N[C@H]1CC[C@@H](NC(=O)[C@H]2CCc3ccccc32)CC1 | inactive
C[C@H](CO)N1C[C@H](C)[C@@H](CN(C)C(=O)C2CCOCC2)Oc2cc(C#Cc3ccncc3)ccc2S1(=O)=O | inactive
C[C@@H]1CN([C@@H](C)CO)C(=O)c2cc(/C=C/c3ccccc3)cnc2O[C@H]1CN(C)C(=O)c1cnccn1 | inactive
CCc1nc2ccc(C(=O)Nc3cccc(OCC(=O)N(C)C)c3)cn2c1N(C)Cc1cc2ccccc2s1 | inactive
O=S(=O)(O)O/N=C(\Cc1ccc(O)cc1)S[C@H]1O[C@H](CO)[C@@H](O)[C@H](O)[C@H]1O | inactive
Cc1noc(C)c1NC(=O)N(C)C[C@H]1OCCCC[C@@H](C)Oc2ccc(NC(=O)Cc3ccccc3)cc2C(=O)N([C@H](C)CO)C[C@@H]1C | inactive
C[C@@H]1CN([C@@H](C)CO)C(=O)Cc2cc(NC(=O)Nc3ccccc3)ccc2O[C@H]1CN(C)Cc1ccc(-c2ccccc2)cc1 | active
C[C@H](CO)N1C[C@H](C)[C@H](CN(C)Cc2ccc(C(F)(F)F)cc2)Oc2ccc(NC(=O)Nc3ccccc3)cc2C1=O | active
